TDP1 cell CPT – growth inhibition of DT40 Tdp1-/-;hTDP1 cells with camptothecin (screen for TDP1 inhibitors); chicken DT40 Tdp1-/-;hTDP1 cells + 20 nM CPT, ATP luminescence, 48 h; Potency, µM (doses to about 46.2 µM), for inactives: at the top dose activity change, negative = growth inhibition, usual class: inhibitors; 420,000 compounds, 12% hits; AID 686979; note: nearly all actives have a fitted effect of over 55% in size
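Cell growth measured by CellTiter-Glo luminescence after a minimum 48 h, 37 C compound exposure with 20 nM CPT in Tdp1-knockout DT40 cells stably expressing hTDP1, seeded 400/well; qHTS titration format.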
KB-3-1 cytotox – kills parental KB-3-1 adenocarcinoma cells. KB-3-1 viability, CellTiter-Glo ATP luminescence, 72 h. Potency, µM (titrated, usually from 46.1 µM), usual class: cytotoxic. 400,000 compounds, 1.4% hits; note: nearly all actives have a fitted effect of over 60% in size
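Here the drug-naive KB-3-1 line serves as comparator for MDR sub-line selectivity; cells received compound titrations, 72 h at 37 °C, then CellTiter-Glo readout.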
HT1080-NT tox – kills 2HG-producing HT-1080-NT fibrosarcoma cells; 360,000 compounds, 1.6% hits; AID 686970; Potency, µM (highest dose often 46.1 µM), inactives show top-dose activity, negative = less viability, hits mostly cytotoxic; HT-1080-NT fibrosarcoma viability, CellTiter-Glo ATP luminescence, 48 h;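 note: NT is the 2HG producing partner of a matched IDH1 knockdown line; 0% = DMSO-treated cells and -100% = media-only wells without cells; nearly all actives have a fitted effect of over 55% in size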
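A 48-hour cytotoxicity screen used HT-1080-NT cells plated 2 hours before compound delivery. ATP-based CellTiter-Glo luminescence measured viability, normalized to DMSO and no-cell controls.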
KB-V1 cytotox – kills drug-selected multidrug resistant KB-V1 cells; Potency, µM (doses to about 46.1 µM), actives largely listed as cytotoxic; 400,000 compounds, 3.4% hits; KB-V1 MDR cells viability, CellTiter-Glo, 72 h; AID 1347076; note: nearly all actives have a fitted effect of over 60% in size
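Potencies derive from concentration-effect curves fitted to normalized luminescence (CellTiter-Glo) of KB-V1 cells treated for 72 h at 37 degrees C in phenol-red-free DMEM containing 10% FBS.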
DT40 TDP1 no CPT – qHTS for Inhibitors of human tyrosyl-DNA phosphodiesterase 1 (TDP1): qHTS in cells in absence of CPT | DT40 Tdp1-/- hTDP1 cells, no CPT, ATP luminescence, 48 h | Potency, µM (doses to about 46.2 µM), inactives show at the top dose activity change, negative = growth inhibition, hits mostly inhibitors | 420,000 compounds, 15% hits | AID 686978, 2013; note: nearly all actives have a fitted effect of over 55% in size
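Compound effects on proliferation are scored in DT40 Tdp1-/-;hTDP1 cells in the absence of CPT. ATP levels (CellTiter-Glo luminescence) are recorded after a ≥48 hr, 37 °C incubation.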
HT1080 IDH1KD tx – HT-1080 IDH1 knockdown cell toxicity (counter line). HT-1080 IDH1 knockdown viability, ATP luminescence, 48 h. Potency, µM (top dose mostly 46.1 µM), for the others: at the highest dose activity, negative = toxicity, most hits filed as cytotoxic. 360,000 compounds, 2% hits;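 note: 0% = DMSO wells and -100% = cell-free medium wells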
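Assay cells: HT-1080 with IDH1 knockdown, 750 per well, RPMI/5% FBS. Exposure: 48 h at 37 °C following 2 h pre-incubation. Read: CellTiter-Glo luminescence; fitted concentration-response, curve class assigned.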
Starred values were filed as active, the others as inactive; i = inactive; u = inconclusive; x = no result shown; ! = repeats disagree; [ ] = another dose, or the depositor's remark. In the library only some 19% were active in any assay of this set; here they are far more common. Calls come from the whole dose curve; as a rule, active = well fitted curve in the direction sought with a large enough effect; inconclusive = small, poorly fitted or top-dose-only effect, or another doubt; inactive = no such curve, though single readings can be large; an effect the other way counts as inactive or inconclusive. Unless noted, % is set by controls: 0 for no effect and ±100 for the full control effect; potency is the fitted concentration of half-maximal effect.

SMILES | TDP1 cell CPT | KB-3-1 cytotox | HT1080-NT tox | KB-V1 cytotox | DT40 TDP1 no CPT | HT1080 IDH1KD tx
COc1ccc(-c2cc(OC(=O)c3cccc(Cl)c3)c3c(C)oc(C)c3c(=O)c2)cc1OC | u | i | x | i | u | x
Cc1cc(C)n2nc(SCC(=O)N3CCN(c4ccccc4)CC3)nc2n1 | 0% | i | 10% | 12µM* | -5% | 9%
CCCc1nc2cc(C)c(Br)c(C)n2c1CC1CCCCC1 | 4.1µM* | 16µM* | u | i | 2.9µM* | u
O=S(=O)(c1ccc2c(c1)OCCO2)N1CCN(CCc2ccccc2)CC1 | -29% | i | x | i | -13% | x
COc1ccc(CCNC(=O)COc2cc(O)c3c(c2)OC(C)(C)CC3=O)cc1 | u | i | -5% | i | u | 4%
Cc1nc(C)n(CC(=O)N2CCOc3ccc(CN4CCN(C)C[C@@H]4c4ccccc4)cc3C2)n1 | -9%[9.04 µM] | x | x | x | -16% | x
O=C(Cc1cccs1)OCC(=O)c1ccco1 | -14% | i | -2% | i | -16% | 10%
O=C(O)CCS(=O)(=O)c1nc(-c2cccs2)cc(C(F)(F)F)n1 | 10µM* | i | u | i | 15µM* | u
COc1ccccc1CNS(=O)(=O)c1ccc(-c2cc(C)no2)cc1 | 0.58µM* | 1.3µM* | 4.1µM* | u | 0.58µM* | 2.1µM*
COC(=O)c1ccc(Sc2nnnn2-c2ccccc2)c([N+](=O)[O-])c1 | 16µM* | u | u | u | 23µM* | u
Cc1ncnc(N)c1CCCNc1ccccc1 | 7% | i | 2% | i | u | 3%
O=c1[nH]c(SCc2ccccc2)nc2c1CCCC2 | u | i | x | i | u | x
C/C(=N\Nc1cccc([N+](=O)[O-])c1)c1ccccc1O | u | i | u | u | u | u
O=C(c1ccc(Cn2c(=S)[nH]c3cc4c(cc3c2=O)OCO4)cc1)N1CCN(c2ccccc2)CC1 | u | i | 2% | i | 23µM* | 0%
Cc1ccc(C(O)(CNCc2ccccc2)c2ccccc2)cc1 (stereo unspecified) | u | i | -11% | i | u | -10%
O=C(O)CSc1cc(NS(=O)(=O)c2ccc(Cl)cc2)c2ccccc2c1O | 4.6µM* | u | u | u | 2.3µM* | 26µM*
CC(C)(C)c1ccccc1NC(=O)c1ccc2c(c1)SC1=NS(=O)(=O)CCN12 | 29µM* | i | 17% | i | u | 3%
CCOC(=O)N1CCN(Cc2nc3cc([N+](=O)[O-])ccc3n2C)CC1 | -1% | i | -17% | i | -18% | -7%
CCc1ccc(S(=O)(=O)Nc2cccc(-c3ccc(OC)nn3)c2)s1 | 12µM* | u | x | u | 9.2µM* | x
COc1ccc(CNS(=O)(=O)c2cc(-c3cc(C)no3)ccc2OC)cc1OC | -7% | u | 10% | i | 7% | 11%
CC(O)(c1ccc(F)c(F)c1)c1nc(-c2cc(F)cc(F)c2)cs1 (stereo unspecified) | u | i | u | i | 16µM* | u
CCN1C(=O)C(=O)N(CC(=O)Nc2ccccc2OC(F)F)C1=O | 8% | i | 11% | i | -15% | 2%
Cc1cc(C)cc(N2CC(c3nnc(NC(=O)c4ccco4)s3)CC2=O)c1 (stereo unspecified) | -18% | i | x | i | -24% | x
COCCCNC(=O)c1cc(Nc2ccc(OC)cc2OC)nc2ccccc12 | u | i | 2% | i | u | 0%
CC(/C=C1\SC(=Nc2cccnc2)NC1=O)=C\c1ccccc1 | 4.1µM* | 16µM* | -16% | 8.2µM* | 2.9µM* | 0%
SMILES | TDP1 cell CPT | KB-3-1 cytotox | HT1080-NT tox | KB-V1 cytotox | DT40 TDP1 no CPT | HT1080 IDH1KD tx
O=C(NCc1ccc(Cl)cc1)C1CCN(S(=O)(=O)c2ccc3c(c2)CCCN3C(=O)C2CCC2)CC1 | 16µM* | u | x | i | 21µM* | x
CCOc1ccc(CCNC(=O)c2ccc(Nc3nc4ccccc4n4nnnc34)cc2)cc1OCC | -23% | i | x | i | u | x
COc1cccc(/C=N/NC(N)=S)c1OCc1ccccc1Cl | 2.9µM* | i | 0% | i | 4.1µM* | u
O=C(NCCC(=O)N(Cc1ccco1)Cc1cccs1)c1ccccc1Cl | u | i | -3% | i | u | -5%
Cc1cccc(C(=O)N2CC3(C)CC2CC(C)(C)C3)c1 (stereo unspecified) | 21µM* | i | 9% | u | 23µM* | 9%
Oc1ccc(N=Cc2cc(Br)c(N3CCOCC3)o2)cc1 | u | i | 4% | i | 21µM* | 6%
O=C(NCc1ccc(F)cc1)c1cc2c(s1)-c1ccccc1SC2 | -107% | x | x | x | u | x
COc1ccc(-n2nnnc2SCC(=O)NC2CC2)cc1 | -17% | i | 2% | i | 21% | -3%
COc1ccc(CC(=O)Nc2cc(S(=O)(=O)N3CCCCC3)ccc2C)cc1OC | u | i | -19% | u | 18µM* | -13%
Cc1c(NC(=O)CN2CCN(C(c3ccccc3)c3ccccc3)CC2)c(=O)n(-c2ccccc2)n1C | 7% | i | 3% | u | -2% | 5%
COc1ccccc1CCC(=O)Nc1nccs1 | -17% | i | 18% | i | u | 15%
CCOc1cc(S(=O)(=O)N(Cc2ccccc2)Cc2ccccc2)c(OCC)cc1-n1cnnn1 | u | i | 3% | 3.7µM* | -17% | -3%
COc1ccc(-c2coc3c(C(=O)NCCc4ccccc4)cccc23)c(C)c1 | 16µM* | i | u | u | 16µM* | u
Cc1sc(NC(=O)c2ccccc2F)c(CN2CCCCC2)c1C | 21µM* | u | 4% | u | 23µM* | 4%
O=C(O)c1ccc(CNCc2ccccc2Cl)s1 | -4% | i | x | i | 1% | x

Source: PubChem
